{"source": "PubChem BioAssay AID449762", "about": "(Southern Research Specialized Biocontainment Screening …, 2010)", "note": "The whole screen tested about 330,000 compounds, of which about 1,900 (0.58%) were called active. Not shown: some 4% with an inconclusive outcome. Rule as the data show it: inconclusive = inhibition above about 70% without an active follow-up result; inactive = below that. Only a sample is shown. Potency and affinity values are given separately.", "data": [{"experiment": "M. tuberculosis growth inhibition, HTS (AID 449762);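 also: bacterial growth assessed after seven days of incubation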", "settings": "M. tuberculosis H37Rv growth inhibition, 7H9 media; at 25 µM; hits give high values", "values": [{"smiles": "CCCCN1C(=N)N([C@@H](C)CN2CCC[C@H]2CN2C(N)=NC[C@H]2CC(C)C)C[C@H]1[C@H](C)CC", "inhibition": "-9.24% (inactive)"}, {"smiles": "O=c1c2ccccc2oc2ccc(NCCCn3ccnc3)cc12", "inhibition": "-0.23% (inactive)"}, {"smiles": "O=c1c2ccccc2oc2cc(NCCCn3ccnc3)ccc12", "inhibition": "64.1% (inactive)"}, {"smiles": "Nc1c(C(=O)Nc2ccc3c(c2)OCCO3)nnn1Cc1ccc(Cl)cc1", "inhibition": "0.83% (inactive)"}, {"smiles": "Nc1ccc(N(CCO)CCO)cc1", "inhibition": "6.03% (inactive)"}, {"smiles": "CCN(CC)c1ccccc1", "inhibition": "5.27% (inactive)"}, {"smiles": "O=C(NCc1ccc(Cl)cc1)C1CCN(c2cnccn2)CC1", "inhibition": "1.73% (inactive)"}, {"smiles": "Cc1ccc(NC(=O)Cn2cccc2)cc1", "inhibition": "3.9% (inactive)"}, {"smiles": "CC(C)(C)c1csc(NNC(=O)c2ccc(Br)cc2)n1", "inhibition": "66.5% (inactive)"}, {"smiles": "COc1ccc2[nH]c3c(c2c1)CCN1C(=O)N([C@@H](C)C(=O)NCCc2ccc(OC)c(OC)c2)C(=O)[C@]31C", "inhibition": "-11.9% (inactive)"}, {"smiles": "CN(C)/C=C1/C(=O)N(c2ccc([N+](=O)[O-])cc2)N=C1c1ccccc1", "inhibition": "0.35% (inactive)"}, {"smiles": "CN(C)/C=C1\\C(=O)N(c2ccc([N+](=O)[O-])cc2)N=C1c1ccccc1", "inhibition": "-2.09% (inactive)"}, {"smiles": "NC(=O)c1ccsc1N", "inhibition": "6.02% (inactive)"}, {"smiles": "NC(=O)c1ccc(Cn2c(C(=O)c3ccc(Cl)cc3)c3ccccc3[n+]2[O-])cc1", "inhibition": "2.02% (inactive)"}, {"smiles": "CCOc1ccc(CNc2ncc(-c3ccccc3)n2C)cc1", "inhibition": "8.71% (inactive)"}, {"smiles": "COCCn1c(-c2ccc(OC)cc2)cnc1SCC(=O)Nc1cccc2ccccc12", "inhibition": "57.1% (inactive)"}, {"smiles": "Cn1c(CCNC(=O)c2ccco2)nc2ccccc21", "inhibition": "-1.68% (inactive)"}, {"smiles": "Cc1cccc(NC(=O)CCCNC(=O)c2ccc(Cl)cc2)n1", "inhibition": "-15.3% (inactive)"}, {"smiles": "COc1cc(Cn2ccnc2)c(OC)cc1Cn1ccnc1", "inhibition": "0.13% (inactive)"}, {"smiles": "COc1ccc(NCc2ccc(OC)c(Cn3ccnc3)c2)c(OC)c1", "inhibition": "17.3% (inactive)"}, {"smiles": "CCCC(=O)Nc1ccc(-c2csc(NNC(C)=O)n2)cc1", "inhibition": "8.91% (inactive)"}, {"smiles": "CN(C)CCOc1ncnc2c1oc1ccccc12", "inhibition": "-7.93% (inactive)"}, {"smiles": "CCc1nc(OCCN(C)C)c2oc3ccccc3c2n1", "inhibition": "5.77% (inactive)"}, {"smiles": "O=C(CCSc1nc(-c2ccco2)cc(C(F)(F)F)n1)NCc1ccccn1", "inhibition": "-4.91% (inactive)"}, {"smiles": "Cc1nc2scc(-c3cccs3)c2c(=O)n1N", "inhibition": "-9.74% (inactive)"}, {"smiles": "Cc1ccc(C)n1-n1c(C)nc2scc(-c3cccs3)c2c1=O", "inhibition": "1.92% (inactive)"}, {"smiles": "CCCCc1nn(-c2cc(Cl)ccc2OC)c2c1C(=O)CCC2", "inhibition": "-11.2% (inactive)"}, {"smiles": "CCOC(=O)c1nn(-c2ccc(F)cc2)c2nc(CC(C)C)c(C#N)c(=O)n12", "inhibition": "-13.7% (inactive)"}, {"smiles": "Cc1cccc(OC(C)C(=O)OCC(=O)N2CCN(c3ccccc3)CC2)c1", "note": "(stereo unspecified)", "inhibition": "69.9% (inactive)"}, {"smiles": "Cc1ccc(C(=O)OCC(=O)N2CCC(c3ccccc3)=N2)cc1", "inhibition": "-0.51% (inactive)"}, {"smiles": "CCc1cc(C(=O)OCC(=O)N2CCC(c3ccccc3)=N2)sc1C", "inhibition": "9.02% (inactive)"}, {"smiles": "COc1ccc(NC(=O)c2cc(-c3cc(C)ccc3O)n[nH]2)cc1Cl", "inhibition": "-5.54% (inactive)"}, {"smiles": "CC(C)(Oc1ccc(Cl)cc1)C(=O)NCc1n[nH]c(=O)c2ccccc12", "inhibition": "-7.84% (inactive)"}, {"smiles": "Cc1nn(C)cc1/C=N/NC(=O)C(C)(C)Oc1ccc(Cl)cc1", "inhibition": "-2.26% (inactive)"}, {"smiles": "Cc1ccc(CNC(=S)Nc2ccc(C)c([N+](=O)[O-])c2)cc1", "inhibition": "1.67% (inactive)"}, {"smiles": "CCOc1ccc(NC(=S)Nc2cc(C)[nH]n2)cc1", "inhibition": "11.8% (inactive)"}, {"smiles": "CCOc1ccc(NC(=S)/C(=C(\\[O-])c2ccc(C)c([N+](=O)[O-])c2)[n+]2ccccc2)cc1", "inhibition": "-4.46% (inactive)"}, {"smiles": "Cc1ccc(NC(=S)Nc2cc(-c3ccccc3)[nH]n2)cc1Cl", "inhibition": "3.77% (inactive)"}, {"smiles": "O=C(CN(C(=O)CNC(=O)c1cccs1)c1ccc(F)cc1)NC1CCCC1", "inhibition": "-5.64% (inactive)"}, {"smiles": "Cc1ccc(C(=O)Nc2cnc3sc(C)nn3c2=O)cc1", "inhibition": "-8.53% (inactive)"}, {"smiles": "CC1=C(C(=O)OCC2CCCO2)C(c2ccc(C)cc2)C2=C(CCCC2=O)N1", "note": "(stereo unspecified)", "inhibition": "-4.69% (inactive)"}, {"smiles": "COc1ccc(C2COc3cc(O)ccc3C2)c(OC)c1O", "note": "(stereo unspecified)", "inhibition": "-7.8% (inactive)"}, {"smiles": "CCCCSc1nnc(CSc2nc3nc(C)cc(C)n3n2)o1", "inhibition": "-4.57% (inactive)"}, {"smiles": "CCCSc1nnc(CSc2nc3nc(C)cc(C)n3n2)o1", "inhibition": "6.82% (inactive)"}, {"smiles": "CC1Cn2c(nc3sc4c(c3c2=O)CCC4)N1CCO", "note": "(stereo unspecified)", "inhibition": "3.69% (inactive)"}, {"smiles": "O=C(c1ccccn1)N1CCN(c2ccc(C(F)(F)F)cn2)CC1", "inhibition": "-9.2% (inactive)"}, {"smiles": "Cc1ccc(C(=O)N2CCN(c3ccc(C(F)(F)F)cn3)CC2)cc1", "inhibition": "-8.18% (inactive)"}, {"smiles": "CS(=O)(=O)N(CC(=O)Nc1ccc(C(N)=O)cc1)C1CCCCC1", "inhibition": "0.92% (inactive)"}, {"smiles": "CN(CC(=O)Nc1cccc(F)c1)C(=O)CCN1C(=O)C2CC=CCC2C1=O", "note": "(stereo unspecified)", "inhibition": "-7.97% (inactive)"}, {"smiles": "Cc1ccc(C(=O)N2CCC3(CC2)NCCc2[nH]cnc23)cc1", "inhibition": "0.45% (inactive)"}, {"smiles": "CCOC(=O)c1c(-c2ccccc2)c2cc(OC)ccc2n1CCCN(C)C", "inhibition": "47.1% (inactive)"}, {"smiles": "Cn1c(=O)c(C(=O)NNC(=O)c2ccccc2Br)c(O)c2ccccc21", "inhibition": "45.1% (inactive)"}, {"smiles": "Cn1c(=O)c(C(=O)NNC(=O)c2ccccc2Cl)c(O)c2ccccc21", "inhibition": "53.6% (inactive)"}, {"smiles": "Cc1ccc(C(=O)N/C(=C\\c2cccs2)c2nc3ccccc3[nH]2)cc1", "inhibition": "-6.82% (inactive)"}, {"smiles": "Cc1ccc(C(=O)N/C(=C\\c2cccnc2)c2nc3ccccc3[nH]2)cc1", "inhibition": "-7.38% (inactive)"}, {"smiles": "CC(C)[C@@]1(c2ccc(Cl)cc2)ON(c2ccccc2C(F)(F)F)C1=O", "inhibition": "-3.69% (inactive)"}, {"smiles": "CCn1c(C)c(C)c2cc(C(=O)NCCCN3CCCC3)ccc21", "inhibition": "-0.8% (inactive)"}, {"smiles": "O=C(Nc1nc2c(s1)CCCC2)Oc1ccccc1", "inhibition": "-2.24% (inactive)"}, {"smiles": "O=C(NC(=S)Nc1nc2c(s1)CCCC2)c1ccccc1", "inhibition": "2.45% (inactive)"}, {"smiles": "O=C(COc1ccc([N+](=O)[O-])cc1)N/N=C/c1cc([N+](=O)[O-])ccc1N1CCOCC1", "inhibition": "3.18% (inactive)"}, {"smiles": "CCC(C)NC(=O)CNC(=S)N(Cc1ccccc1)Cc1cccnc1", "note": "(stereo unspecified)", "inhibition": "-7.33% (inactive)"}]}]}
